Source: PubChem BioAssay AID1159580 (chemical genetic matrix, 2015)
About 2,000 (36%) of roughly 5,500 compounds were called active. Another 18% or so got no clear call; they are omitted. Cut-off read from the data, not from the text of the source: active = normalized growth mostly below about 0.91 (no sharp cut-off); inconclusive = no clear call, values can overlap the other calls; inactive = mostly above about 0.92. The list shows a part of the results.

Test: chemical genetic growth profiling, strain panel (AID 1159580);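 note: tested at 20 µM; growth read once vehicle control cultures reached saturation at 30 °C; 1 = growth at the plate median or of vehicle wells; lower values mean less growth of the strain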
Conditions: growth OD

Measured: normalized growth

CC(=O)OCC1=C(C(=O)O)N2C(=O)[C@@H](NC(=O)CSc3ccncc3)[C@H]2SC1
inactive: S. cerevisiae deletion strains, locus YJR043C, strain POL32, active compounds read low 0.959 | S. cerevisiae deletion strains, locus YJR066W, strain TOR1, active compounds read low 0.987 | S. cerevisiae deletion strains, locus YKL009W, strain mrt4, active compounds read low 1 | S. cerevisiae deletion strains, locus YKL068W, active compounds read low 0.982 | S. cerevisiae deletion strains, locus YKL085W, strain MDH1 (second series), active compounds read low 0.975 | S. cerevisiae deletion strains, locus YKL085W, strain MDH1, active compounds read low 0.975 | S. cerevisiae deletion strains, locus YKL160W, strain elf1, active compounds read low 1.03 | S. cerevisiae deletion strains, locus YKR001C, strain vps1, active compounds read low 0.994 | S. cerevisiae deletion strains, locus YKR026C, strain gcn3, active compounds read low 1.03 | S. cerevisiae deletion strains, locus YKR091W, strain srl3, active compounds read low 1.02 | S. cerevisiae deletion strains, locus YLL001W, strain dnm1, active compounds read low 1.02 | S. cerevisiae deletion strains, locus YLL026W, active compounds read low 1.01 | S. cerevisiae deletion strains, locus YLL041C, strain sdh2, active compounds read low 1.02 | S. cerevisiae deletion strains, locus YLR027C, strain aat2, active compounds read low 1.02 | S. cerevisiae deletion strains, locus YLR039C, strain RIC1, active compounds read low 0.981 | S. cerevisiae deletion strains, locus YLR058C, strain SHM2, active compounds read low 0.985 | S. cerevisiae deletion strains, locus YLR102C, strain apc9, active compounds read low 0.988 | S. cerevisiae deletion strains, locus YLR113W, strain HOG1, active compounds read low 0.974 | S. cerevisiae deletion strains, locus YLR221C, strain rsa3, active compounds read low 1.03 | S. cerevisiae deletion strains, locus YLR258W, strain gsy2, active compounds read low 1.01 | S. cerevisiae deletion strains, locus YLR262C, strain YPT6 (second series), active compounds read low 1.07 | S. cerevisiae deletion strains, locus YLR262C, strain YPT6, active compounds read low 0.926 | S. cerevisiae deletion strains, locus YLR268W, strain sec22, active compounds read low 0.957 | S. cerevisiae deletion strains, locus YLR320W, strain mms22, active compounds read low 1 | S. cerevisiae deletion strains, locus YLR330W, strain CHS5, active compounds read low 0.98 | S. cerevisiae deletion strains, locus YLR342W, strain FKS1 (second series), active compounds read low 0.986 | S. cerevisiae deletion strains, locus YLR342W, strain FKS1, active compounds read low 1.03 | S. cerevisiae deletion strains, locus YLR357W, strain rsc2, active compounds read low 1.05 | S. cerevisiae deletion strains, locus YLR370C, strain arc18, active compounds read low 1.01 | S. cerevisiae deletion strains, locus YLR371W, strain rom2, active compounds read low 0.994 | S. cerevisiae deletion strains, locus YLR384C, strain iki3, active compounds read low 1.04 | S. cerevisiae deletion strains, locus YLR418C, strain cdc73, active compounds read low 1.05 | S. cerevisiae deletion strains, locus YML016C, strain PPZ1, active compounds read low 0.987 | S. cerevisiae deletion strains, locus YML032C, strain rad52, active compounds read low 0.992 | S. cerevisiae deletion strains, locus YML120C, strain ndi1, active compounds read low 1.03 | S. cerevisiae deletion strains, locus YML124C, strain tub3, active compounds read low 0.994 | S. cerevisiae deletion strains, locus YMR058W, strain fet3, active compounds read low 1.01 | S. cerevisiae deletion strains, locus YMR078C, strain ctf18, active compounds read low 0.987 | S. cerevisiae deletion strains, locus YMR125W, strain sto1, active compounds read low 1.02 | S. cerevisiae deletion strains, locus YMR129W, active compounds read low 1.02 | S. cerevisiae deletion strains, locus YMR205C, strain PFK2, active compounds read low 1.02 | S. cerevisiae deletion strains, locus YMR223W, strain ubp8, active compounds read low 1.01 | S. cerevisiae deletion strains, locus YMR231W, strain pep5, active compounds read low 1.01 | S. cerevisiae deletion strains, locus YMR263W, strain SAP30, active compounds read low 1 | S. cerevisiae deletion strains, locus YMR307W, strain GAS1, active compounds read low 0.972 | S. cerevisiae deletion strains, locus YNL067W, strain RPL9B, active compounds read low 1.01 | S. cerevisiae deletion strains, locus YNL071W, strain lat1, active compounds read low 1.01 | S. cerevisiae deletion strains, locus YNL183C, strain NPR1, active compounds read low 0.924 | S. cerevisiae deletion strains, locus YNL209W, strain ssb2, active compounds read low 1.02 | S. cerevisiae deletion strains, locus YNL233W, strain BNI4, active compounds read low 1.02 | S. cerevisiae deletion strains, locus YNL248C, strain rpa49, active compounds read low 1.02 | S. cerevisiae deletion strains, locus YNL250W, strain rad50, active compounds read low 0.99 | S. cerevisiae deletion strains, locus YNL271C, strain bni1, active compounds read low 1 | S. cerevisiae deletion strains, locus YNL298W, strain CLA4, active compounds read low 0.992 | S. cerevisiae deletion strains, locus YNL307C, strain MCK1, active compounds read low 0.993 | S. cerevisiae deletion strains, locus YNL322C, strain KRE1 (second series), active compounds read low 1.03 | S. cerevisiae deletion strains, locus YNL322C, strain KRE1, active compounds read low 0.997 | S. cerevisiae deletion strains, locus YNR049C, strain mso1, active compounds read low 1.02 | S. cerevisiae deletion strains, locus YNR052C, strain pop2, active compounds read low 0.991 | S. cerevisiae deletion strains, locus YOL012C, strain htz1 0.881 | S. cerevisiae deletion strains, locus YOL147C, strain pex11, active compounds read low 1 | S. cerevisiae deletion strains, locus YOR001W, strain rrp6, active compounds read low 1.04 | S. cerevisiae deletion strains, locus YOR061W, strain CKA2, active compounds read low 0.969 | S. cerevisiae deletion strains, locus YOR069W, strain VPS5, active compounds read low 0.985 | S. cerevisiae deletion strains, locus YOR070C, strain gyp1, active compounds read low 1.01 | S. cerevisiae deletion strains, locus YOR080W, strain dia2, active compounds read low 1.05 | S. cerevisiae deletion strains, locus YOR083W, strain WHI5, active compounds read low 1.05 | S. cerevisiae deletion strains, locus YOR106W, strain vam3, active compounds read low 1.05 | S. cerevisiae deletion strains, locus YOR136W, strain idh2, active compounds read low 0.983 | S. cerevisiae deletion strains, locus YOR144C, strain elg1, active compounds read low 0.985 | S. cerevisiae deletion strains, locus YOR184W, strain ser1, active compounds read low 0.995 | S. cerevisiae deletion strains, locus YOR231W, strain MKK1, active compounds read low 0.985 | S. cerevisiae deletion strains, locus YOR265W, strain rbl2, active compounds read low 1.02 | S. cerevisiae deletion strains, locus YOR270C, strain vph1, active compounds read low 1.07 | S. cerevisiae deletion strains, locus YOR290C, strain snf2, active compounds read low 0.998 | S. cerevisiae deletion strains, locus YOR316C, strain cot1, active compounds read low 0.981 | S. cerevisiae deletion strains, locus YPL051W, strain arl3, active compounds read low 1.04 | S. cerevisiae deletion strains, locus YPL078C, strain atp4, active compounds read low 1.05 | S. cerevisiae deletion strains, locus YPL106C, strain sse1, active compounds read low 1.02 | S. cerevisiae deletion strains, locus YPL240C, strain hsp82, active compounds read low 1.02 | S. cerevisiae deletion strains, locus YPL241C, strain CIN2, active compounds read low 0.988 | S. cerevisiae deletion strains, locus YPL256C, strain CLN2, active compounds read low 1.01 | S. cerevisiae deletion strains, locus YPR119W, strain clb2, active compounds read low 0.982 | S. cerevisiae deletion strains, locus YPR141C, strain kar3, active compounds read low 0.991 | S. cerevisiae deletion strains, locus YPR163C, strain tif3, active compounds read low 0.991 | S. cerevisiae deletion strains, locus YPR167C, strain met16, active compounds read low 1 | S. cerevisiae deletion strains, strain wtn01, active compounds read low 0.995 | S. cerevisiae strains, strain wild type, active compounds read low 0.982
